Compound activity: PubChem BioAssay, National Center for Advancing Translational Sciences (NCATS)
Shown are actives, neighbours in structure and some others; about 3% of the full set was active somewhere.
pS6 MEF inh: mTORC1 pathway inhibition measured by phospho-rpS6 | 44,000 tested, 0.78% active | Potency, µM (titrated, usually from 38.3 µM), inactives show at the highest dose activity change, negative = inhibition, usual class: inhibitors | Tsc2-/- p53-/- MEF, phospho-rpS6 immunofluorescence/PI, 24 h;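 further: plate controls were DMSO for no effect and rapamycin for full effect; nearly all actives have a fitted effect of over 50% in size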
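Cell-based qHTS: Tsc2-/- p53-/- MEF, 24 h cpd, 37 °C; fix/perm, anti-phospho-S6 Alexa-488 + PI; Acumen 488 nm scan; pS6/PI ratio, % positive cells; rapamycin 7.5 nM = inhibition ref; PI count = viability.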
SKOV3 invasion: ovarian cancer metastasis inhibition, 3D TME model; SKOV3ip1-GFP adhesion/invasion on 3D omental model, fluorescence; Potency, µM (highest dose often 45.8 µM), without a hit: at the top dose activity change, negative = inhibition, usual class: inhibitors; 46,000 tested, 0.1% active; AID 1963576;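 further: plate controls were DMSO wells for no effect and tomatine positive control wells for full effect; nearly all actives have a fitted effect of over 65% in size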
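qHTS, 4-pt dose (0.36-46 umol/L); SKOV3ip1-GFP, 1,200 cells/well, no FBS; primary omental fibroblast/mesothelial co-culture 48 h pre-grown; 2 h RT + 16 h 37 C; PBS wash, 4% PFA; GFP count 488/509 nm.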
p53null 39C tox: p53 null cell cytotoxicity, nonpermissive temperature | H1299 p53-null (neo) cells, 39C, ATPlite viability, 24 h | Potency, µM (highest dose often 46.1 µM), without a hit: at the top dose activity, negative = cell killing, actives largely listed as cytotoxic | 55,000 tested, 0.97% active;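 further: 0% = DMSO only and -100% = full killing by 100 µM tamoxifen; nearly all actives have a fitted effect of over 50% in size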
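Cells seeded at 600/well, 37C overnight. Compound added (up to 46 uM), plates shifted to 39C for 24 hr. ATPlite added, luminescence read after 20 min at room temperature.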
S16 viability: S16 Schwann cell cytotoxicity. 43,000 tested, 0.48% active. S16 Pmp22-F2sN Schwann cells viability, CellTiter-Glo, 24 h. Potency, µM (doses to about 57.5 µM), for the others: top-dose activity change, negative = cytotoxicity, hits mostly cytotoxic; further: nearly all actives have a fitted effect of over 65% in size
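Luminescence from CellTiter-Glo, read by CCD camera after a 15 min room-temperature incubation, served as the viability signal. Reporter Schwann cells (S16 Pmp22-F2sN) had been treated with pin-transferred compounds for 24 h at 37C.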
p53null 32C tox: kills p53 null cells at the permissive temperature | H1299-neo p53 null cells, ATP luminescence, 24 h, 32C | Potency, µM (highest dose often 46.1 µM), for the others: top-dose activity change, negative = cytotoxicity, usual class: cytotoxic | 55,000 tested, 0.62% active | AID 903;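 further: 0% = DMSO only and -100% = full killing by 100 µM tamoxifen; nearly all actives have a fitted effect of over 55% in size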
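ATP-content luminescence in p53-null H1299-neo cells after 24 h compound exposure (up to 46 uM) at 32C permissive temperature; 0% and 100% killing set by DMSO and 100 uM tamoxifen; Hill-equation AC50.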
PMP22 txn prim: PMP22 gene transcription modulation; 43,000 tested, 2% active; Potency, µM (doses to about 57.5 µM), without a hit: at the top dose activity change, negative = inhibition, most hits filed as inhibitors; S16 Pmp22-F2sN Schwann cells (luciferase reporters placed in the Pmp22 gene), FLuc/NLuc coincidence luminescence, 24 h; AID 1508649; active means clear falling dose curves in both reporters; inconclusive means both reporters move, but less clearly or upward; inactive means either reporter flat; the % is the NLuc reporter signal
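Reporter cells (S16 Pmp22-F2sN, 500–1,000 per well) exposed to compounds for 24 h, 37C, 5% CO2; lysis with FLuc read after 10 min, then Stop&Glo and NLuc read after 10 min.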
* hit, by the source's call; i = inactive; ? = inconclusive; . = no result shown. Unless noted, the call rests on the fitted dose curve; in most records, active means well fitted curve in the direction sought with a large enough effect; inconclusive means small, poorly fitted or top-dose-only effect, or another doubt; inactive means no such curve, though single readings can be large; an effect the other way counts as inactive or inconclusive. Unless noted, on the % scale 0 is the no-effect control and ±100 the full control effect; potency means the concentration at half of the fitted maximal effect.

SMILES	pS6 MEF inh	SKOV3 invasion	p53null 39C tox	S16 viability	p53null 32C tox	PMP22 txn prim
O=C(NCC1CN(c2ccc(N3CCOCC3=O)cc2)C(=O)O1)c1ccc(Cl)s1 (stereo not given)	.	-13.5%	.	.	.	.
COC(=O)[C@H](CCCN=C(N)N)NS(=O)(=O)c1ccc(C)cc1	.	-4.3%	.	.	.	.
O=S(=O)(Nc1cccc(-c2ccc(N3CCCCCC3)nn2)c1)c1ccccc1	-3.2%	i	?	.	-20.3%	.
COc1ccc(CCNC(=O)CCCn2nc(C)c3sc4ccccc4c3c2=O)cc1OC	18.5µM*	-1.2%	?	-9.6%	?	-31.8%
COC(=O)c1ccc(Nc2nc(-c3ccc(C)cc3)nc3ccccc23)cc1	-5.8%	26.9%	15.8µM*	2.0%	?	-30.9%
COc1ccc(N2CCN(C(=O)c3ccc4c(=O)n(CCc5ccc(OC)c(OC)c5)c(=O)[nH]c4c3)CC2)cc1	-5.8%	-11.3%	10.7%	?	0.2%	13.4µM*
CC1=C(C(=O)Nc2ccc(Cl)cc2)C(c2ccccc2)n2ncc(C(=O)Nc3ccccc3)c2N1 (stereo not given)	?	?	25.3%	?	18.3%	?
Cn1nnnc1SCCNCc1ccccc1OCc1ccc(Cl)cc1Cl	-4.9%	-6.4%	?	?	?	?
CN(C)c1ccc(C(=O)Nc2sc(Nc3ccccc3)nc2C(N)=O)cc1	4.65µM*	21.9%	?	-1.1%	?	-16.9%
COc1cc(CN2CCc3nc(N4CCN(c5ccccn5)CC4)ncc3C2)cc(OC)c1OC	0.0%	3.7%	-9.5%	11.2µM*	6.6%	8.91µM*
COc1ccc2c3n(c(=NC(=O)c4cccnc4)nc2c1OC)CCN3	.	-8.4%	.	.	.	.
CCOC(=O)c1ccc(N2C(=O)c3n[nH]c(C)c3C2c2ccc(CC)cc2)cc1 (stereo not given)	6.9%	i	10.0%	25.4%	8.1%	0.3%
Cc1cccc(Cn2nnc3c(=O)[nH]c(C4CCCN(C(=O)c5ccc(C(C)(C)C)cc5)C4)nc32)c1 (stereo not given)	-1.2%	?	20µM*	?	?	-22.6%
Cc1cccc(OC(=O)c2cc(-c3ccc4c(c3)OCCO4)on2)c1	-2.0%	i	25.1µM*	-5.6%	?	-12.7%
CCCN(CCC)CCCNC(=O)C1CCN(c2nc3ccc(CC)cc3s2)CC1	16.5µM*	?	?	28.2µM*	?	?
Cc1ccc(-n2ncc3c(N4CCCCCC4)ncnc32)cc1C	13.2%	-20.1%	-11.4%	18.5%	10µM*	6.4%
O=C(c1cc2ccc3cccnc3c2[nH]1)N1CCCCC1	3.7%	2.1%	0.794µM*	-6.9%	2µM*	-5.7%
COc1cccc(/C=N/Nc2nnc(C)n2N)c1OCc1ccccc1Cl	.	.	17.8µM*	.	.	.
CCOc1ccc(NC(=O)c2nc(S(=O)(=O)Cc3ccccc3F)ncc2Cl)cc1	3.69µM*	?	?	5.01µM*	-19.4%	1.34µM*
CCCCN(C)CC(O)Cn1cc(/C=C/C(=O)c2ccc(C)cc2)c2ccccc21 (stereo not given)	?	?	22.4µM*	?	15.8µM*	?
CCc1nnc(NC(=O)c2nc(S(=O)(=O)Cc3cccc(C)c3)ncc2Cl)s1	11.7µM*	12.6µM*	?	?	53.5%	9.46µM*
Cc1c(C(=O)OC2CCCCCC2)[nH]c2c1C(=O)CC(c1ccccc1Cl)C2 (stereo not given)	-24.5%	-19.6%	24.0%	-21.8%	25.3%	?
COc1ccc(C(=O)Nc2cc3cc(Cl)ccc3oc2=O)cc1OC	0.2%	-16.2%	-9.8%	0.7%	18.4%	-18.1%
COc1cc2ncn(-c3cc(OCc4ccccc4C(F)(F)F)c(C(N)=O)s3)c2cc1OC	.	5.5%	.	.	.	.
C=C1C[C@@]2(O)O[C@@]3(C[C@H]2C(C)C)[C@H](C)CC[C@H]13	.	2.4%	.	.	.	.
SMILES	pS6 MEF inh	SKOV3 invasion	p53null 39C tox	S16 viability	p53null 32C tox	PMP22 txn prim
COc1ccc2nc(NC(=O)c3nc(S(=O)(=O)Cc4ccccc4)ncc3Cl)sc2c1	9.27µM*	?	?	5.62µM*	-26.0%	2.99µM*
CCOC(=O)c1cccc(NC(=O)c2cc3cc4cc(OC)ccc4nc3s2)c1	-0.5%	17.0%	7.3%	8.8%	-4.3%	?
CC(Nc1oc(-c2ccc(COc3ccccc3)o2)nc1C#N)c1ccccc1 (stereo not given)	14.7µM*	?	?	-7.7%	-9.1%	?
CC[C@H]1OC(=O)[C@H](C)[C@@H](O[C@H]2C[C@@](C)(OC)[C@@H](O)[C@H](C)O2)[C@H](C)[C@@H](O[C@@H]2O[C@H](C)C[C@H](N(C)C)[C@@H]2O)[C@](C)(OC)C[C@@H](C)C(=O)[C@H](C)[C@@H](O)[C@]1(C)O	.	-2.4%	.	.	.	.
Cc1cccc(OCc2ccc(-c3nc(C#N)c(NCCN(C)C)o3)o2)c1	5.21µM*	-16.3%	-17.6%	?	1.8%	?
CCn1c(C)cc(/C=C2/SC(=S)NC2=O)c1C	.	.	.	.	17.8µM*	.
O=C(NCCc1nc2ccccc2n1CCOc1ccc(Cl)cc1)C1CCCCC1	1.4%	.	12.6µM*	.	-10.4%	.
O=C(NCCc1ccc(Cl)cc1)C(=O)NCC(c1ccco1)S(=O)(=O)c1ccc(Cl)cc1 (stereo not given)	1.17µM*	-7.0%	10.4%	?	-6.9%	?
Cc1ccc(N(CC(=O)N2CCN(c3cccc(Cl)c3)CC2)S(=O)(=O)c2c(C)noc2C)cc1	-8.3%	3.8%	8.8%	-19.2%	12.1%	?
O=S(=O)(Nc1cccc(-c2ccc(N3CCCCC3)nn2)c1)c1ccc(Cl)s1	1.7%	-5.1%	10µM*	.	15.8µM*	.
CC(C)NC(=O)C1CCN(C(=O)c2cc3sccc3n2Cc2ccc(Cl)cc2)CC1	0.6%	-2.7%	-6.6%	?	14.5%	9.46µM*
CCc1ccc(NC(=O)c2ccc3c(O)c(S(=O)(=O)c4ccccc4)c(=O)[nH]c3c2)cc1	-7.2%	2.1%	?	-3.3%	12.6µM*	16.5%
O=C(NCCc1ccccc1)c1c[nH]c2ccc(S(=O)(=O)Nc3ccc(F)cc3F)cc2c1=O	6.1%	-4.7%	1.7%	1.5%	15.3%	-34.0%
O=C(CC1(O)C(=O)N(Cc2ccccc2)c2ccc(Br)cc21)c1ccccc1 (stereo not given)	?	i	12.6µM*	-14.2%	?	?
O=C(Cn1c(=O)n(-c2ccc(Cl)cc2)c(=O)c2c3c(sc21)CCC3)c1ccc(F)cc1	-7.9%	0.6%	-18.8%	-2.6%	2.2%	-14.0%
CCCN(CCC)CC(O)Cn1cc(/C=C/C(=O)c2ccc(C)cc2)c2ccccc21 (stereo not given)	-10.1%	?	?	?	?	?
CC1=Nc2cc(C(=O)NCCc3ccc(Cl)cc3)ccc2Sc2ccc(C)cc21	-16.0%	-4.3%	29.3%	?	11.2%	9.46µM*
Cc1c(CN2CCN(S(C)(=O)=O)CC2)sc2c(N3CCOCC3)nc(-c3cnc(N)nc3)nc12	.	-1.9%	.	.	.	.
COC(=O)c1c(C)oc2ccc(N(C(=O)c3ccncc3)S(=O)(=O)c3ccc(OC)cc3)cc12	?	-1.2%	?	?	6.1%	5.32µM*
CC1(C)CC(O)CC(C)(C)N1[O]	.	2.0%	.	.	.	.
